Screening results (PubChem BioAssay)
The full list was thinned out, with hits kept by preference.
FECH block: blocks human mitochondrial ferrochelatase activity; purified FECH, Ni-mesoporphyrin absorbance 550 nm; calls only at 10 µM (by protocol); 3.3% of 20,000 active; AID 1671448;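 active means enzyme reaction rate more than 3 SD below the solvent-only control wells on the same plate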;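 further: lower slope than DMSO wells means FECH inhibition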
* marks the source's active call; other numbers are inactive results; i = inactive; + = active, no number.

SMILES | FECH block
CCOc1ccc(-n2c(CCc3c(C)n[nH]c3C)n[nH]c2=O)cc1 | i
COc1ccc(S(=O)(=O)NCCn2c(C(F)(F)F)nc3cccnc32)cc1 | i
CC(C)C[C@@H](N)C(=O)N(Cc1nccn1C)C1CC1 | i
O=S(=O)(c1cccc(Cl)c1)N1CCN(Cc2nc3cccnc3n2-c2ccccc2)CC1 | i
COCCCNC(=O)c1ccc(Cn2c(=O)c3cc(OC)c(OC)cc3n(CC(N)=O)c2=O)cc1 | i
CCc1cc(Sc2ccccc2NC(=O)c2cc(OC)cc(OC)c2)n2nc(C)nc2n1 | i
CC(C)OCCCNC(=O)CN1c2ccc(Br)cc2-c2ccccc2S1(=O)=O | +
O=S(=O)(NCCc1csc(-c2ccncc2)n1)NCc1ccccc1 | +
CSc1ccc(CNC(=O)COc2cc(C)nc(-c3ccc(C)cc3)n2)cc1 | i
CCNC(=O)C1CCN(c2ccc(-c3cccs3)nn2)CC1 | i
CCc1ccc(NCc2cc(=O)n3[nH]c(NCc4ccccc4)nc3n2)cc1 | i
Cc1noc(C)c1CC(=O)N1CCCC2(CC1)CNC(=O)O2 (configuration not stated) | i
COc1cccc(N2C(=O)N(Cc3ccc(C(C)(C)C)cc3)c3ccccc3S2(=O)=O)c1 | i
CCN(Cc1noc(C2CCC2)n1)Cc1nnc(-c2ccc(C)n2C)o1 | i
Cc1nc(=O)[nH]c(C)c1CCC(=O)N1[C@@H]2CC[C@H]1CN(C)C(=O)C2 | i
CCc1c(C)nc2ncnn2c1Sc1ccc(NC(=O)Nc2ccc(C)c(F)c2)cc1 | +
Cc1nc2nc[nH]n2c(=O)c1NC(=O)Nc1cccc(C(F)(F)F)c1 | i
C=CCNC(=O)c1ccccc1NC(=O)CN1c2ccc(C(C)C)cc2-c2ccccc2S1(=O)=O | i
CCc1cc(Sc2ccc(NC(=O)Nc3cccc(F)c3)cc2)n2ncnc2n1 | i
CNC(=O)CNC(=O)CCC1(Cc2ccccc2)C(=O)N(C)c2ccccc21 (configuration not stated) | i
COc1ccccc1C(=O)Nc1ccccc1Sc1c(C)c(C)nc2ncnn12 | i
CCC(C(=O)Nc1cc(C)nn1-c1ncnc2c1cnn2-c1ccc(C)cc1C)c1ccccc1 (configuration not stated) | i
CCCC(=O)N(Cc1nc2nc(C)cc(C)n2n1)c1ccc(OCC)cc1 | i
Cc1ccc(N2C(=O)CCS2(=O)=O)cc1S(=O)(=O)N1CCN(c2ccccc2)CC1 | i
C=CCN(CC=C)C(=O)CN1CCCN(C(=O)C2CCCO2)CC1 (configuration not stated) | i
SMILES | FECH block
O=C(c1csc(S(=O)(=O)Nc2ccccc2F)c1)N1CCCCC1 | i
CCN(CCO)c1nc(Nc2ccc(C)c(C)c2)c2cnn(-c3ccccc3)c2n1 | i
Cc1cccc(CN(C)Cc2cn[nH]c2-c2ccc(F)cc2)c1O | i
COc1ccc(C(=O)Nc2nc3n(n2)C(c2c(F)cccc2Cl)C=C(c2ccccc2)N3)cc1 (configuration not stated) | i
CCn1c(CNS(=O)(=O)c2ccc(CC(C)C)cc2)nc2cccnc21 | i
CC(=O)Nc1ccc2nc(CN3C[C@H](O)[C@@H](N4CCN(C)CC4)C3)ccc2c1 | i
COc1ccc(C(=O)Nc2ccccc2Sc2c(C)c(C)nc3nc(-c4ccccc4)nn23)cc1 | i
CCc1cc(Sc2ccc(NC(=O)COc3ccccc3C)cc2)n2ncnc2n1 | i
CCc1c(C)nc2ncnn2c1Sc1ccc(NC(=O)c2ccc(OC)c(OC)c2)cc1 | +
CCCc1c(C)nc2ncnn2c1Sc1ccc(NC(=O)Nc2cccc(OC)c2)cc1 | +
COc1cccc(N2CCN(C(=O)c3nc4ccccc4n(C)c3=O)CC2)c1 | +
OCC1(Cc2ccccc2F)CCCN(c2noc(-c3ccccc3)n2)C1 (configuration not stated) | i
CCOC(=O)c1ccc(NC(=O)CN2CCCN(Cc3cccc(F)c3)S2(=O)=O)cc1 | i
Cc1cccn2c(CC(=O)NCCc3csc(-c4ccncc4)n3)cnc12 | i
COc1cc(NC(=O)CN2CCCN(Cc3ccc(C)cc3)S2(=O)=O)cc(OC)c1 | i
COCCNC(=O)C1(C)Cn2c(cc3ccsc32)C(=O)N1c1cccc(C)c1C (configuration not stated) | i
